Screening results: PubChem BioAssay, National Center for Advancing Translational Sciences (NCATS)
BAZ2B block: blocks human BAZ2B | 4.4% of 360,000 active | AlphaScreen BAZ2B-H3K14Ac peptide displacement | Potency, µM (series often up to 114 µM), for the others: top-dose activity change, negative = inhibition, most hits filed as inhibitors | Q9UIF8; also: % is scaled to controls: 0 for no effect and ±100 for the full control effect; nearly all actives have a fitted effect of over 60% in size
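Complex of BAZ2B and biotin-H3K14Ac (50 nM apiece) forms over 30 min at RT, then faces library compounds up to 110 uM for another 30 min; AlphaScreen beads added, 20 min dark incubation, luminescence read.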
L3MBTL1 inh: blocks human L3MBTL1; Q9Y468; AlphaScreen L3MBTL1–H3K9me1 peptide binding; Potency, µM (doses to about 57.1 µM), without a hit: top-dose activity, negative = inhibition, usual class: inhibitors; 0.66% of 230,000 active; AID 485360; also: % is scaled to controls: 0 for no effect and ±100 for the full control effect; nearly all actives have a fitted effect of over 60% in size
Target sequence (Q9Y468 whole entry, looked up): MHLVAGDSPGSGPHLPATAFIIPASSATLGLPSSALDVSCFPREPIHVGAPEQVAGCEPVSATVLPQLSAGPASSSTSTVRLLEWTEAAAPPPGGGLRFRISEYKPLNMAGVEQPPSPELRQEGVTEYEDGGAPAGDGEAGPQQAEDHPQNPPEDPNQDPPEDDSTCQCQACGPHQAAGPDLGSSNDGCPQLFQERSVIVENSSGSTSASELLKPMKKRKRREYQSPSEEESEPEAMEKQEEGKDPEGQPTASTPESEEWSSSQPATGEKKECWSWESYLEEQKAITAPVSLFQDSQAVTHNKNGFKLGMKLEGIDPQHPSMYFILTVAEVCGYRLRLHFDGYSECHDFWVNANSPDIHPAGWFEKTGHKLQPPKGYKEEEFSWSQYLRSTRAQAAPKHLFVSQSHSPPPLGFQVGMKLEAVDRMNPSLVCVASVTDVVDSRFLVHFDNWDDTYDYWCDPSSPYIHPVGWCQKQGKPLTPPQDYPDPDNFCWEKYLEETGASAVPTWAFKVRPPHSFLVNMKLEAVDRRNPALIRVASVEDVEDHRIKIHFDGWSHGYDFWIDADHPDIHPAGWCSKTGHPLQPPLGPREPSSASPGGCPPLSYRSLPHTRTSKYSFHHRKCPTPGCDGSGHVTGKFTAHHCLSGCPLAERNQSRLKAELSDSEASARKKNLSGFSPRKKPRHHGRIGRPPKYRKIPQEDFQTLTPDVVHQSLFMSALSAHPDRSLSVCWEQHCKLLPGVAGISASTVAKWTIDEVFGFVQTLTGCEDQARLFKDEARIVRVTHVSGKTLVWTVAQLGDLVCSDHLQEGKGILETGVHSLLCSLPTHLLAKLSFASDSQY
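L3MBTL1 (50 nM) pre-complexed 30 min with biotinylated H3(1-15)K9me1 peptide (75 nM), then compounds added for 30 min at room temperature; AlphaScreen streptavidin donor/nickel chelate acceptor beads (10 ug/mL final) read after 30 min dark incubation.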
G9a inh: G9a (human) methyltransferase inhibition; Q96KQ7; Potency, µM (titrated, usually from 102 µM), for the others: top-dose activity, negative = inhibition, usual class: inhibitors; 8.8% of 350,000 active; G9a H3K9 monomethylation, AlphaScreen, 2 h; AID 504332; also: % is scaled to controls: 0 for no effect and ±100 for the full control effect; nearly all actives have a fitted effect of over 75% in size
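Methyltransferase reactions run at room temperature for 2 h (20 nM enzyme, 500 nM biotin-H3K9 peptide, 20 uM SAM) after a 15 min compound preincubation; product detected by AlphaScreen beads and anti-H3K9me1 antibody.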
Sfp inh: blocks B. subtilis Sfp PPTase activity; Q9F4F7; 3.5% of 310,000 active; Biochemical Sfp PPTase activity, qHTS; Potency, µM, for inactives: largest response in the series, negative = inhibition, actives largely listed as inhibitors;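 also: the enzyme is Sfp with the accession as filed and its product quenches rhodamine fluorescence; 0% = enzyme reaction without inhibitor and -100% = no enzyme wells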
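Sfp 15 nM + cpd, 15 min RT; start w/ rhodamine-CoA 5 uM, BHQ-2-YbbR 12.5 uM (final); 50 mM Hepes pH 7.6, 10 mM MgCl2, 0.01% NP-40, 0.01% BSA; read 525/598 nm at 0 and 30 min.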
HP1b binding inh: inhibitors of HP1-beta chromodomain binding to methylated histone tails; P83916; AlphaScreen HP1-beta / biotin-H3K9me3 peptide binding; Potency, µM (titrated, usually from 114 µM), inactives show top-dose activity change, negative = inhibition, hits mostly inhibitors; 0.56% of 390,000 active; also: nearly all actives have a fitted effect of over 70% in size
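AlphaScreen: HP1-beta (50 nM) preformed 30 min with biotin-H3(1-18)K9me3 peptide (50 nM) in PBS pH 7.4, 0.01% Tween-20. Compound added for 30 min at RT, then streptavidin donor/nickel chelate acceptor beads (10 ug/mL) for 30 min.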
JMJD2A Tudor: inhibitors of human JMJD2A Tudor domain; AlphaScreen JMJD2A-Tudor / H3K4me3 peptide binding; 4.4% of 390,000 active; Potency, µM (highest dose often 114 µM), without a hit: at the top dose activity change, negative = inhibition, hits mostly inhibitors; also: % is scaled to controls: 0 for no effect and ±100 for the full control effect; nearly all actives have a fitted effect of over 50% in size
* hit, by the source's call; ? = inconclusive; / = no result shown; ! = not confirmed by another sample; [ ] = dose if it differs, or a comment. This is a sample that favours compounds with a hit; in the whole collection about 12% have one here. Calls follow the shape of the dose curve; as a rule, active = well fitted curve in the direction sought with a large enough effect; inconclusive = small, poorly fitted or top-dose-only effect, or another doubt; inactive = no such curve, though single readings can be large; an effect the other way counts as inactive or inconclusive. Potency is read from the fitted curve at half-maximal effect.

SMILES	BAZ2B block	L3MBTL1 inh	G9a inh	Sfp inh	HP1b binding inh	JMJD2A Tudor
COc1ccc2ccccc2c1CN(C)Cc1ccccc1	?	-4%[2.29 µM]	-7%[0.501 µM]	15%	14%	28µM*
COCCn1c(CNC(=O)c2ccc(C)cc2)nc2cccnc21	0%	/	27%[59 µM]	/	31%[57 µM]	0%
Cc1ccc(N=C2S/C(=C\c3cn(CC(=O)O)c4ccccc34)C(=O)N2C)cc1	?	-10%	79µM*	-18%	-9%	-24%
O=C(Nc1cc(Cl)ccc1-n1cncn1)c1ccc(Br)o1	0%	16%	56µM*	/	39%	-9%
CC1CCCC(C)N1CCCNC(=O)c1nn(C)c2c1CSc1ccccc1-2 (stereo not given)	-10%	/	1%	7%	5%	-9%
C#CCN1C(C)=C(C(=O)OC)C(c2cccc([N+](=O)[O-])c2)C(C(=O)OCC)=C1C (stereo not given)	-29%	-7%	11µM*!	/	7%	-32%
O=C(NCc1ccc(Cl)cc1)c1cccc2c1C(=O)N(CC1CCCO1)C2 (stereo not given)	-5%	9%	/	-10%	15%	-13%
Cc1ccc(C2=NN(C3=NN=C(N)Cc4ncnn43)C(O)(C(F)(F)F)C2)cc1 (stereo not given)	9%	-16%	42%	27%	40%	-2%
Cc1ccc(-c2cc(C(F)(F)F)c(C#N)c(SCCC#N)n2)o1	3%	/	?	-10%	27%	-13%
COc1ccc(/C=C/C(=O)OC(C)CN2CCCCC2)cc1 (stereo not given)	-27%	-5%	20µM*	6%	25%	-14%
O=C(/C=C\c1ccc2c(c1)OCO2)NC1CC(=O)N(c2cccc(F)c2)C1 (stereo not given)	1%	/	7%[59 µM]	/	33%	2%
CCCOc1ccc(N2C(=O)CC(N3CCC(c4nc5ccccc5o4)CC3)C2=O)cc1 (stereo not given)	-18%	-1%[11.4 µM]	-29%	11%	/	/
S=c1[nH]nc(Cc2n[nH]c(=S)n2-c2ccccc2)n1-c1ccccc1	-3%	/	10µM*	?	40%	8.9µM*
CCOc1ccc(C(=O)N/N=C(\c2ccccc2)c2ccccn2)cc1	79µM*	-12%	7%[59 µM]	-14%	15%	-34%
COCC1CCCN(C(=O)c2ccc(OC3CCN(Cc4ccccn4)CC3)cc2)C1 (stereo not given)	-16%	-4%	9%	-22%	17%	28µM*
CC(C)c1ccc(N2C(=O)CC(NNC(=O)c3cccnc3)C2=O)cc1 (stereo not given)	-21%	-6%	56µM*	4%	40%	-3%
Cc1ccn(CC(=O)N/N=C/c2cc([N+](=O)[O-])ccc2O)n1	35µM*	?	20%[59 µM]	6%	31%	22µM*
Cc1c(-c2n[nH]c(=S)n2-c2ccc(C(F)(F)F)cc2)nnn1-c1ccccc1	-2%	5%	10µM*	2%	-6%	?
CCOC(=O)N1CCC(N2CCN(S(=O)(=O)c3ccc(OC)cc3)CC2)CC1	-10%	-3%	?	4%	-11%	18µM*
CCN(CC)S(=O)(=O)c1cccc(-c2n[nH]c(=S)n2CC(C)C)c1	5%	/	3.2µM*	-30%	8%	10µM*
CCCCOc1ccc(C2=NC(c3cccs3)=Nc3ccc(OC)cc3N2)cc1	?	/	?	/	-23%	40µM*
CN(C(=O)C1CCCN1S(=O)(=O)c1ccc(Cl)cc1)c1ccccc1 (stereo not given)	8%	2%	14%[12.7 µM]	/	38%	-1%
Cc1ccc(S(=O)(=O)NC(C)C(=O)N2CCOCCOCCOCCOCC2)cc1 (stereo not given)	6%	/	40µM*	29%	36%	11%
O=C(Nc1ccccc1F)Nc1cccnc1Cl	/	/	/	/	-4%	-2%
CC(=O)Nc1ccc(S(=O)(=O)N2CCN(C(=O)c3ncoc3-c3ccccc3C)CC2)cc1	1%	/	37%	17%	11%	-4%
SMILES	BAZ2B block	L3MBTL1 inh	G9a inh	Sfp inh	HP1b binding inh	JMJD2A Tudor
CCCOc1ccc(N2C(=O)CC(N(CCc3ccc(OC)cc3)C(=O)c3cccc(F)c3)C2=O)cc1 (stereo not given)	4%	-1%	45µM*	2%	12%	-29%
Cc1cc(Cl)c(OCCOCCN2CCC(C)CC2)c(Br)c1	?	11%	?	-5%	-20%	7.9µM*
Cc1nn(CC(=O)NNC(=O)c2ccccc2F)c([N+](=O)[O-])c1Br	-2%	9%	8%	10%	35%	-12%
CCCCCn1c(=O)c(C(=O)c2ccccc2)nc2ccccc21	-1%[57.1 µM]	-6%	-15%[59 µM]	9%	-2%	-21%
COc1cccc(CN2CCNC(=O)C2CC(=O)NC2CCCCC2)c1OC (stereo not given)	-14%	/	35µM*	12%	44%	-6%
CCCCc1ccc(NC2=NCC(=O)N2CCc2ccccc2)cc1	11%	11%	57%	4%	56%	-5%
COc1ccc2nc(Cl)c(C3CC(c4ccco4)=NN3C(=O)CCCC(=O)O)cc2c1 (stereo not given)	-19%	-14%	-49%	35µM*	74%	-10%
C=CCNC(=O)c1onc(CSc2nc3ccccc3[nH]2)c1C(=O)NCC=C	?	-3%	56µM*	2%	13%	-26%
CN(C)CCN(C(=O)c1cccc(Cl)c1)c1nc2c(Cl)cccc2s1	2%	8%	45µM*	-7%	-11%	?
COc1cccc(N2CCN(c3ccc4nnc(CCC(=O)Nc5cccc(C(C)=O)c5)n4n3)CC2)c1	-11%	/	11%[59 µM]	8%	7%	16µM*
N#Cc1ccccc1S(=O)(=O)N1CCN(c2nc(-c3cccs3)nc3ccccc23)CC1	/	/	/	/	46%	?
COc1ccc(-c2noc(COc3ccc4c(c3)OCO4)n2)cc1	9%	2%	17%[59 µM]	10µM*	30%	-13%
Cc1ccccc1C(=O)Nc1cccc(-c2nc3cccnc3s2)c1	?	/	-60%[59 µM]	/	11%	100µM*
CCN(CC)CCCn1c(=S)[nH]c2ccccc2c1=O	-30%	-7%	?	-14%	29%	56µM*
CC(=NNC(=S)N1CC2CCC(CC2)C1)c1ccncn1	/	/	/	/	?	14µM*
O=C1NC(=S)N(c2cccc(Cl)c2)C12CCCCC2	3%	0%	22%[59 µM]	5%	6%	-15%[57.1 µM]
CC1C=CCC2C(=O)N(c3ccccc3OC(=O)c3cccs3)C(=O)C12 (stereo not given)	-16%	0%	0%	17%	40%	-14%
COCCCNCCCCOc1ccc(C)cc1[N+](=O)[O-]	?	6%	11µM*	-5%	?	5.6µM*
Cc1cs/c(=N/C(=S)Nc2ccccc2)n1C	-38%	-18%	-1%[59 µM]	3%	6%	-2%
Cc1[nH]c2ccc(C(=O)N3CCN(c4ccccc4Cl)CC3)cc2c1C	22µM*	/	?	?	?	45µM*
COc1ccc(CCC(=O)N/N=C(\C)c2ccc3c(c2)OCO3)cc1	-10%	/	/	16%	9%	-23%
COc1ccc(N2CCN(CC(=O)c3ccc(O)cc3O)CC2)cc1	?	/	71µM*	7%	-19%[57 µM]	?
S=C(NCCCc1cnc[nH]1)NCCCN(Cc1ccccc1)c1ccc(Br)cn1	/	/	/	/	/	56µM*
C/C(CC(=O)Nc1ccc([N+](=O)[O-])cc1)=N\NC(=O)c1ccccc1O	-10%	4%[2.29 µM]	9%[0.501 µM]	19%	0%	-36%
